Measured values from PubChem BioAssay (Tox21).
Several values for one entry are separate records, joined by “and”; a condition that tells them apart may be missing. Equal values may be shown once. Results filed as inconclusive are left out. Values without a mark were called inactive. Activity calls are given as the source filed them. Calls follow the shape of the dose curve; as a rule, active = well fitted activation curve with a large enough effect in the signal ratio in the repeat runs (not every such curve was filed as active); inconclusive = weak or mixed curves, or effect the other way; inactive = no such curve, though single readings can be large or run the other way; the % refers to the signal ratio.

experiment: qHTS assay for small molecule agonists of the antioxidant response element (ARE) signaling pathway (AID 743202); conditions: HepG2 ARE-bla reporter, beta-lactamase FRET, 16 h; series mostly up to 73.3 µM; activation: at the top concentration
Description: U.S. Tox21 Program National Center for Advancing Translational Sciences [NCATS] NIH Chemical Genomics Center [NCGC] U.S. Environmental Protection Agency [EPA] National Institutes of Environmental Health Sciences [NIEHS] National Toxicology Program [NTP] U.S. Food and Drug Administration [FDA] Tox21 Assay Overview: Oxidative stress has been implicated in the pathogenesis of a variety of diseases ranging from cancer to neurodegeneration. The antioxidant response element (ARE) signaling pathway plays an important role in the amelioration of oxidative stress. The CellSensor ARE-bla HepG2 cell line (Invitrogen) can be used for analyzing the Nrf2/antioxidant response signaling pathway. Nrf2 (NF-E2-related factor 2) and Nrf1 are transcription factors that bind to AREs and activate these genes. The CellSensor ARE-bla Hep G2 cell line contains a beta-lactamase reporter gene under control of the Antioxidant Response Element (ARE) stably integrated into HepG2 cells. The activation of the report gene under culture conditions can be detected by fluorescence intensity. This cell line has been used to screen the Tox21 10K compound library to identify agonists that induce oxidative stress.
Tox21 Assay Protocol Summary: The ARE-bla cells were dispensed at 2,000 cells/5 ul/well in 1536-well black wall/clear bottom plates using a Multidrop dispenser. After the assay plates were incubated at a 37 C/5% CO2 incubator for 5 hours, 23 nL of compounds dissolved in DMSO, positive controls or DMSO only was transferred to the assay plate by a pin tool. The plates were incubated at 37 C for 16 hours. After 1 uL of LiveBLAzer B/G FRET substrate was added using a Flying Reagent Dispenser, the plates were incubated at room temperature for 2 hours, and fluorescence intensity was measured by an Envision plate reader.
% is scaled to controls: 0 for no effect and ±100 for the full control effect; potency is read from the fitted curve at half-maximal effect.

SMILES	activation	Potency
CNC(C)Cc1ccc2c(c1)OCO2 (stereo not given)	-3.57% [at 94.8 µM]	–
O=c1oc2ccccc2c(O)c1Cc1c(O)c2ccccc2oc1=O	–	7.5 µM (active)
CCN	5.32% [at 94.8 µM]	–
N#CCCSCCC#N	3.54%	–
CN(C)C(=S)[S-].CN(C)C(=S)[S-].[Cu+2]	–	1.49 µM (active)
CC(=O)Nc1ccc2c(c1)Cc1ccccc1-2	–	27.7 µM (active)
O=C/C(Cl)=C(/Cl)C(=O)O	–	38.5 µM (active) and 27.3 µM (active)
CC(C)CCCCCOC(=O)c1ccccc1C(=O)OCCCCCC(C)C	0.308%	–
C[C@]12Cc3nonc3C[C@@H]1CC[C@@H]1[C@@H]2CC[C@@]2(C)[C@H]1CC[C@]2(C)O	–	8.41 µM (active)
O=CC(Br)(Br)Br	–	1.72 µM (active)
CCOC(=O)OC1=C(c2cc(C)ccc2C)C(=O)NC12CCC(OC)CC2 (stereo not given)	-0.182%	–
N#CNC#N	-12.3% [at 94.8 µM]	–
CC(C)CC(C)N (stereo not given)	-1.98%	–
CCN(CC)c1c([N+](=O)[O-])cc(C(F)(F)F)c(N)c1[N+](=O)[O-]	27.3%	–
COc1ccc(OC)c(CC(C)N)c1 (stereo not given)	-12.1% [at 94.8 µM]	–
CC1(c2ccc(Oc3ccccc3)cc2)OC(=O)N(Nc2ccccc2)C1=O (stereo not given)	–	0.615 µM (active)
CC(c1ccc(O)cc1)c1ccc(O)cc1	–	25.6 µM (active)
c1ccc2c(c1)OCC(C1=NCCN1)O2 (stereo not given)	–	13.3 µM (active)
CC(=O)O[C@H]1CC[C@@]2(C)C(=CC[C@@H]3[C@@H]2CC[C@]2(C)C(=O)CC[C@@H]32)C1	–	48.6 µM (active)
CC(C)[C@H](C(=O)OC(C#N)c1cccc(Oc2ccccc2)c1)c1ccc(OC(F)F)cc1 (stereo not given in full)	-0.507%	–

SMILES	activation	Potency
FC(Cl)(Cl)Cl	3.85%	–
c1ccc(OCC2CO2)cc1 (stereo not given)	1.21% [at 94.8 µM]	–
BrCBr	-8.13% [at 94.8 µM]	–
CC[C@H]1C[C@@H]2C[C@H]3c4[nH]c5ccc(OC)cc5c4CCN(C2)[C@@H]13	-1.09%	–
C=CC(=O)OCCCCOC(=O)C=C	–	27.3 µM (active)
O=[N+]([O-])c1c2ccccc2cc2ccccc12	–	21.4 µM (active)
CC(C)OC(=O)C(O)(c1ccc(Cl)cc1)c1ccc(Cl)cc1	17.2%	–
O=C(CCCN1CCC2(CC1)C(=O)NCN2c1ccccc1)c1ccc(F)cc1	–	2.98 µM (active)
CC(=O)c1cc(C(C)(C)C)cc2c1CCC2(C)C	-0.116%	–
CC(C)OS(C)(=O)=O	0.0357% [at 94.8 µM]	–
CN(C)C1CSSSC1	–	34.3 µM (active)
BrC(Br)Br	-1.59%	–
O=c1[nH]c2ccccc2n1CCCN1CCC(n2c(=O)[nH]c3cc(Cl)ccc32)CC1	4.04%	–
CC(C)C1CCC(Cc2ccc(Cl)cc2)C1(O)Cn1cncn1 (stereo not given)	–	15.2 µM (active)
CCOc1cc(C(C)(C)C)ccc1C1COC(c2c(F)cccc2F)=N1 (stereo not given)	–	5.88 µM (active)
CC1(C)C(/C=C(\Cl)C(F)(F)F)C1C(=O)OC(C#N)c1cccc(Oc2ccccc2)c1 (stereo not given)	-7.21% [at 94.8 µM]	–
[Cl][Sb]([Cl])[Cl]	–	5.45 µM (active)
Cc1c(Cl)c(=O)oc2cc(OP(=O)(OCCCl)OCCCl)ccc12	6.56%	–
CCCCCCCCCBr	-9.63% [at 94.8 µM]	–
CC1(C)[C@H](C(=O)O[C@H](C#N)c2cccc(Oc3ccccc3)c2)[C@@H]1/C=C(\Cl)C(F)(F)F	-9.94%	–
